For some of these results: Potency and affinity values are given separately.
Legend:
Parameters in all cases: scale not given: direction of the effect not stated beside the values
[1] = biological target: Protein translocase subunit SecA (Escherichia coli (strain K12)) (UniProt P10408); assay: Assay to Identify E. coli SecA ATPase Inhibitors; type: functional; conditions: 30 µM
[2] = biological target: T1, Ubiquitin-activating enzyme e1, putative (Leishmania donovani (strain BPK282A1)) (UniProt E9BSI1); assay: Leishmania donovani Ubiquitin Activating Enzyme (LdE1); type: functional; conditions: 30 µM
T1 sequence (whole entry): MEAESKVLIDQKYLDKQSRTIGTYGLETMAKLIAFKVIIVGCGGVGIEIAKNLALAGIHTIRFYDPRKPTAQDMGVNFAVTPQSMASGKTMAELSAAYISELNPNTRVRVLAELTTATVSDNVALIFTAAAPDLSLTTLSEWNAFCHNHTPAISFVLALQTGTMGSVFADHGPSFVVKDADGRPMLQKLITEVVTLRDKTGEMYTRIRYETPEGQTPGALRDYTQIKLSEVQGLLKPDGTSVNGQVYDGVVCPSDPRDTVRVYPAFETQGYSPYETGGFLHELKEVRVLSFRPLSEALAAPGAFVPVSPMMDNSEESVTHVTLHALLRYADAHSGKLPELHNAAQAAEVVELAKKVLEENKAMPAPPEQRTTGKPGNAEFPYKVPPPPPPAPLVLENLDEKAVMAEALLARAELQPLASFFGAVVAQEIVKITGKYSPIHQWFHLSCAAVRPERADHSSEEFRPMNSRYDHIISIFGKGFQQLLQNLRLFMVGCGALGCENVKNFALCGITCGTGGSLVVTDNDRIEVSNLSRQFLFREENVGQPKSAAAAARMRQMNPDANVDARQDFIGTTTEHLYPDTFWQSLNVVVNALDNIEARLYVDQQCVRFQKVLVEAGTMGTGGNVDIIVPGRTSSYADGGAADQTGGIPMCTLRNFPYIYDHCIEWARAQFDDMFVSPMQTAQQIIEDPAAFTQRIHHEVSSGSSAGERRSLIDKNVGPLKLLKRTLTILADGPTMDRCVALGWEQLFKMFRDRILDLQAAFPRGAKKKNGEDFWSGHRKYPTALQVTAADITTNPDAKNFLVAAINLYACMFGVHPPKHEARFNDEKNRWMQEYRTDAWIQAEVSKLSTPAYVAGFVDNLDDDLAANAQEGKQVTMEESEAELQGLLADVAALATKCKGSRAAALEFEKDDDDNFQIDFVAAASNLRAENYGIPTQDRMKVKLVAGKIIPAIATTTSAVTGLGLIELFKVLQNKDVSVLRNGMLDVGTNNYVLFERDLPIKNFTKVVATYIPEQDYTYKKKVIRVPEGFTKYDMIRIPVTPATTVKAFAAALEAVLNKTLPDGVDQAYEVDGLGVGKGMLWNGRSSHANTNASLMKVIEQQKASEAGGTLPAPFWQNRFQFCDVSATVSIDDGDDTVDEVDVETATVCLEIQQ

[3] = biological target: AMP-activated protein kinase, AMPK (Homo sapiens) (UniProt P54646+O43741+P54619+Q9UGJ0+Q9Y478+Q13131+Q9UGI9); assay: AMP-dependent Kinase enzyme assay. An in vitro enzyme assay that detects ADP turnover that is directly proportional to AMPK activity. This uses naive AMPK that is activated during the assay with MK-8722; type: functional; conditions: 30 µM
[4] = biological target: Sialic acid-binding Ig-like lectin 9 (Homo sapiens) (UniProt Q9Y336); assay: Hs-Siglec9 ALPHAscreen SOP 20170721; conditions: 10 µM
[5] = test system: Trypanosoma cruzi; assay: Trypanosoma cruzi phosphomannomutase and mannose-1-phosphate guanylyltransferase assay; type: functional; conditions: 10 µM
[6] = biological target: T2, Arginase-2, mitochondrial (Homo sapiens) (UniProt P78540); assay: in vitro enzyme assay to detect the production of urea directly proportional to the activity of Arginase II; type: functional; conditions: 33.3 µM; note: in the data most compounds retested in dose-response had high values
T2 sequence (whole entry): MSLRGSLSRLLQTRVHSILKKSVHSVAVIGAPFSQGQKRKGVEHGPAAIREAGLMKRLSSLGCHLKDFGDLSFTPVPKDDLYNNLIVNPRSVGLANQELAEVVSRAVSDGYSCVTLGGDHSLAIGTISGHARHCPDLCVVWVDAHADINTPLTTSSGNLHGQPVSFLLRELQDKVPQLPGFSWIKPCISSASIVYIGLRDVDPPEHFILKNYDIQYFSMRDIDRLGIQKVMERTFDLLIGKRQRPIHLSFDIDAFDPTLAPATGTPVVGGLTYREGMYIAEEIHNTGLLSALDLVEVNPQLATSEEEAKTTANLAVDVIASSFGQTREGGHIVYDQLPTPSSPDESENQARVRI

[7] = biological target: T3, Proteasome subunit beta (Trypanosoma cruzi) (UniProt O96673); assay: Trypanosoma cruzi proteasome chymotrypsin-like activity (TcProtChymo) assay.; note: in the data most compounds retested in dose-response had high values; type: functional; conditions: 9.37 µM
T3 sequence (whole entry): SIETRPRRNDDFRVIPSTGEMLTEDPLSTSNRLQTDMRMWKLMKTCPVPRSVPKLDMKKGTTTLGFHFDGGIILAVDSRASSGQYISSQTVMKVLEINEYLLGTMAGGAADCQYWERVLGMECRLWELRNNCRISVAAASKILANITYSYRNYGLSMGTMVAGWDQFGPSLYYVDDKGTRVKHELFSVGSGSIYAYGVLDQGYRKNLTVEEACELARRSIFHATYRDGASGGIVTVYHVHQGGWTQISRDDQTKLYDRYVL

[8] = species: Homo sapiens; assay: To identify inhibition of the IFN signalling (Jak-Stat) pathway via expression of an eGFP reporter gene under the control of an IFN-stimulated response element (ISRE) containing MxA promoter.; type: functional; conditions: 30 µM
[9] = biological target: T4, Tyrosyl-tRNA synthetase, putative (Trypanosoma cruzi (strain CL Brener)) (UniProt Q4DSP6); assay: Trypanosoma cruzi tyrosyl tRNA synthetase (TcYRS) _High Tyrosine SOP; type: functional; conditions: 30 µM; note: in the data most compounds retested in dose-response had high values
T4 sequence (whole entry): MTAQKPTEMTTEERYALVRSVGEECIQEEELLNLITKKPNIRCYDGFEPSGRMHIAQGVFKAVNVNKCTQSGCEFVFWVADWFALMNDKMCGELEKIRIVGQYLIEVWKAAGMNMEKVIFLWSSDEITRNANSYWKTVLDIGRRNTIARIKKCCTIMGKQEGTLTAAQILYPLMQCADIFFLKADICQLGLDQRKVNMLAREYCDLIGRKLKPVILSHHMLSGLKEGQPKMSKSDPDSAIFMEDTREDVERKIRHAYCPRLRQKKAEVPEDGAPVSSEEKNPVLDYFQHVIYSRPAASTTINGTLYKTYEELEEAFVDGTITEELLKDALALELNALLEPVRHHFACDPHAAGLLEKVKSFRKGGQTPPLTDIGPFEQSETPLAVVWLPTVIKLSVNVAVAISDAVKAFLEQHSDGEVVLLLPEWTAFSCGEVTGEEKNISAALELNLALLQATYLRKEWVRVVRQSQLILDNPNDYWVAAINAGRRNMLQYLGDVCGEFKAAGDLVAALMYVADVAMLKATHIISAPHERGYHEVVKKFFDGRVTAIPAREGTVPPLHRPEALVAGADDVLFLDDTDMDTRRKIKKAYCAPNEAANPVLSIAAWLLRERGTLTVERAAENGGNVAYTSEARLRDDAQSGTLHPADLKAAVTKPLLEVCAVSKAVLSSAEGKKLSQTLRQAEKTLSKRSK

[10] = biological target: T4, Tyrosyl-tRNA synthetase, putative (Trypanosoma cruzi (strain CL Brener)); assay: Trypanosoma cruzi tyrosyl tRNA synthetase (TcYRS) SOP; type: functional; conditions: 30 µM
[11] = biological target: Chromo domain-containing protein 1 (Saccharomyces cerevisiae (strain ATCC 204508 / S288c) (Baker's yeast)) (UniProt P32657); assay: ScCHD-1 Enzyme Inhibition Assay; type: functional; conditions: 30 µM; note: in the data most compounds retested in dose-response had high values
Chromo domain-containing protein 1 (Saccharomyces cerevisiae (strain ATCC 204508 / S288c) (Baker's yeast)), sequence (P32657 whole entry, the tested form may be a part): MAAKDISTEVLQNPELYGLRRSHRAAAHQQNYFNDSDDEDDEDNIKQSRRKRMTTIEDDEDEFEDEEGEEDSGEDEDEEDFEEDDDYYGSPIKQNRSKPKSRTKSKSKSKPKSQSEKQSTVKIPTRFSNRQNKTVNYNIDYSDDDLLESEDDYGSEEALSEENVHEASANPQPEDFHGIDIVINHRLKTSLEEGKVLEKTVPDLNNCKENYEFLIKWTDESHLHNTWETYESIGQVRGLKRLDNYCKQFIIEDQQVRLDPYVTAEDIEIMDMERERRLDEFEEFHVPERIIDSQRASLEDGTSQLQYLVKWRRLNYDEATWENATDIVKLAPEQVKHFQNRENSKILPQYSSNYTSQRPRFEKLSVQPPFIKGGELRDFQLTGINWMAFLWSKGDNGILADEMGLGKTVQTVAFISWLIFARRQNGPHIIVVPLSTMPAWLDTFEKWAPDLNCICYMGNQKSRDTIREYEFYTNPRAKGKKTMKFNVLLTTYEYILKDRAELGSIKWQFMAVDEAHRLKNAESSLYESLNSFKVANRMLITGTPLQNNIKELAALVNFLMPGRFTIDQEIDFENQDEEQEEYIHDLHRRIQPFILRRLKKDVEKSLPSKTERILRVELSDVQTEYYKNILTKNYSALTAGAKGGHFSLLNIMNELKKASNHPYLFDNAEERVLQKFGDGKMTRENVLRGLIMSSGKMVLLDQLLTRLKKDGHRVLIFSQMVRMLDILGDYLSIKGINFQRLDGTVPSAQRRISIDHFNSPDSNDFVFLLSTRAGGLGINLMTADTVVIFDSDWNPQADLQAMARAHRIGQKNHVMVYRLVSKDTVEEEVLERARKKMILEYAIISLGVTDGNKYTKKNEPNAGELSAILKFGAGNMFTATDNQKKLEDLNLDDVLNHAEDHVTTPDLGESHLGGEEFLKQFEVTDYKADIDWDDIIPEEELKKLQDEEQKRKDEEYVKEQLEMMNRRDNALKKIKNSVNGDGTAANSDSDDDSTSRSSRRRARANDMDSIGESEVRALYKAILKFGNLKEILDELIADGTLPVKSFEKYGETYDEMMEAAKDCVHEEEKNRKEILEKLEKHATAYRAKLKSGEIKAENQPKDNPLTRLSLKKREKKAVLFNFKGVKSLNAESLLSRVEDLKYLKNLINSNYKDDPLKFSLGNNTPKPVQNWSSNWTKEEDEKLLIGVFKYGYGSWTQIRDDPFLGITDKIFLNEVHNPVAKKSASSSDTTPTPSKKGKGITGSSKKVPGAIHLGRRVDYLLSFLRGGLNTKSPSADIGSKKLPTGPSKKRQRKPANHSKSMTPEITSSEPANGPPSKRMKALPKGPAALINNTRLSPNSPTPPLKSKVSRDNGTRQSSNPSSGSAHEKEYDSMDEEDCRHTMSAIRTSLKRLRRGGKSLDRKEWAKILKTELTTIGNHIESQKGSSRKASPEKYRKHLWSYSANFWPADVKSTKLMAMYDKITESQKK

Protein translocase subunit SecA (Escherichia coli (strain K12)), sequence (P10408 whole entry): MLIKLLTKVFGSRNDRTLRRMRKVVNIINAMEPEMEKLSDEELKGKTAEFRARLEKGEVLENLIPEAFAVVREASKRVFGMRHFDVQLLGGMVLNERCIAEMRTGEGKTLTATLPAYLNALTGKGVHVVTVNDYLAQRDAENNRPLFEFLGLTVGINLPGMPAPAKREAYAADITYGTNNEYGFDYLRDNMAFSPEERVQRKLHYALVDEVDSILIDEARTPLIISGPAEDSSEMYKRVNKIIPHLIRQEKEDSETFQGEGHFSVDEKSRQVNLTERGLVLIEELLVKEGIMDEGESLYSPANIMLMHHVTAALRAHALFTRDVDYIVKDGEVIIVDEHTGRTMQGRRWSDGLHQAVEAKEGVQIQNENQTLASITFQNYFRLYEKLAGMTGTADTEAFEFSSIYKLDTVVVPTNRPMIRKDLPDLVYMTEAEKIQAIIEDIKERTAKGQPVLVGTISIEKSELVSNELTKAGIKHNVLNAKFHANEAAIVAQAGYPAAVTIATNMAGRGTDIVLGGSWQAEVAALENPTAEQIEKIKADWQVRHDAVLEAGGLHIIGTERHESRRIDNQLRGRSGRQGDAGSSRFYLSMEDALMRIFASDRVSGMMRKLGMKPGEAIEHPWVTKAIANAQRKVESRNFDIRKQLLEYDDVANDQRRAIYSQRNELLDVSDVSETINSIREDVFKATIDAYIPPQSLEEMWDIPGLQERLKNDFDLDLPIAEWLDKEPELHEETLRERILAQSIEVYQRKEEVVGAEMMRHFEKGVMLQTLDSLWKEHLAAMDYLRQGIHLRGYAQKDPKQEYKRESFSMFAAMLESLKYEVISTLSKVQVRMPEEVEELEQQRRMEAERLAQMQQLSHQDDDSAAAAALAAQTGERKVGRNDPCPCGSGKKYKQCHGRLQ
Sialic acid-binding Ig-like lectin 9 (Homo sapiens), sequence (Q9Y336 whole entry): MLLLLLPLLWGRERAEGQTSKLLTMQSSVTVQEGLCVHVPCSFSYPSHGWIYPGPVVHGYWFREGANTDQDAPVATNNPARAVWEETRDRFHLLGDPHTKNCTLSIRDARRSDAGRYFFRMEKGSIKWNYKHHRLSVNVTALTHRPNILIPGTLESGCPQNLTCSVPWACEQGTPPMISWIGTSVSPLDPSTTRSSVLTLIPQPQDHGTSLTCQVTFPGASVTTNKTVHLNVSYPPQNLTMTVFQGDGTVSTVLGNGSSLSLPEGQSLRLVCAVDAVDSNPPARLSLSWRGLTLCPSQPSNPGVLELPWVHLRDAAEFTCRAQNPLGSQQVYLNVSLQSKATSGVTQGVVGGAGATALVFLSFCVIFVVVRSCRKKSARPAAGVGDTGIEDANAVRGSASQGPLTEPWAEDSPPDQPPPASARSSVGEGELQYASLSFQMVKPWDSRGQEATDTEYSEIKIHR

Row | SMILES | Percent Effect [1] [%] | Percent Effect [2] [%] | Percent Effect [3] [%] | Percent Effect [4] [%] | Percent Effect [5] [%] | Percent Effect [6] [%] | Percent Effect [7] [%] | Percent Effect [8] [%] | Percent Effect [9] [%] | Percent Effect [10] [%] | Percent Effect [11] [%]
1 | CCC(=O)Nc1ccc2c(c1)CN(C(=O)c1ccco1)CC2 | -1.48 | 15.6 | 8.06 | -13 | -1.48 | -1.94 | 9.4 | 33.1 | 3.17 | 14.1 | -8.67
2 | CNC(=O)c1cccc(NC(=O)CN2CCN(S(C)(=O)=O)CC2)c1 | -3.07 | 18.9 | -6.24 | 18.5 | 5.57 | 4.22 | 13.8 | 8.76 | 5.38 | 16.1 | -3.08
3 | Cn1cc(CN2CC[C@H]3OCC[C@@H](C(=O)N4CCCCO4)[C@@H]3C2)cn1 | -3.19 | 9.33 | -0.147 | 1.18 | -0.982 | -6.51 | 11.3 | 6.18 | 2.12 | 7.69 | -4.05
4 | O=C(Nc1cccc(CNCc2cccs2)c1)C1CCCC1 | -4.41 | 13.2 | -0.852 | -3.26 | 2.15 | -2.16 | 2.45 | 3.75 | 6.4 | 18.5 | -4.46
5 | CC(C)(C)c1nc(CN(Cc2cccs2)C2CCS(=O)(=O)C2)no1 (stereo not given) | -1.36 | 21.1 | -5.34 | -2 | 4.76 | 1.44 | 5.67 | 26.2 | 6.4 | 25.9 | -8.43
6 | Cn1cnc2c1C(COCC1CC1)CN(C(=O)Cc1ccsc1)C2 (stereo not given) | -4.47 | 10.4 | -8.29 | 8.48 | 6.02 | -8.39 | 7.14 | 9.25 | 2.12 | 6.41 | 84.8
7 | Cc1nc(-c2ccsc2)ccc1C(=O)NCCC1CCCO1 (stereo not given) | -8.67 | 0 | -8.2 | 10 | 9.77 | -1.92 | 3.51 | -2.44 | 4.41 | 9.76 | -10.2
8 | CC1c2ncc(CNC(=O)C3CC3)n2CCN1Cc1cnn(C)c1 (stereo not given) | -0.181 | 8 | -3.48 | -1.35 | 6.56 | -55.4 | 13.8 | 5.07 | 3.12 | 12.5 | -7.95
9 | Cc1cccc(CN2C[C@@H]3COC[C@]3(COc3ccc(C#N)cn3)C2)n1 | -2.98 | -8.22 | -1.47 | 2.28 | 10.1 | -1.2 | 3.34 | 4.74 | 0 | 8.64 | -0.121
10 | CCOC(=O)N1CCN(c2nc(NCCCO)c3ccccc3n2)CC1 | -3.88 | -1.33 | 5.25 | 7.39 | 5.5 | -0.88 | 0.739 | 15.2 | 2.12 | 5.13 | -3.87
11 | O=C(c1cscn1)N1CCC2(CCN(Cc3nccs3)C2)CC1 | -1.95 | 2.7 | 2.22 | 3.97 | 0.293 | -6.05 | 16.4 | -17.2 | 1.08 | 5.13 | 5.03
12 | COc1c(C2CCCN2CC(=O)Nc2cc(C)no2)c(C)nn1C (stereo not given) | -5.41 | 13.5 | -3.77 | 4.82 | -4.74 | -2.03 | 6.82 | 0.794 | 5.94 | 11 | 3.98
13 | O=C(c1ccc(NC2CC2)nc1)N1CCCC(n2cccn2)C1 (stereo not given) | -6.81 | 5.26 | -1.25 | 1.67 | -4.51 | 2.3 | 3.51 | 18.5 | 0.49 | 7.32 | -0.025
14 | COc1cccc(N2CCN(C(=O)[C@H](O)C3CCCCC3)CC2=O)c1 | -1.35 | 5.41 | 2.95 | 1.44 | 2.32 | 2.38 | 21 | 3.62 | 8.99 | 17.1 | -2.64
15 | Cc1cc(C)nc(Nc2cc(C3CCCN(C)C3)nc(C)n2)n1 (stereo not given) | -3.56 | 9.46 | -3.72 | 6.27 | 1.19 | -1.62 | 9.2 | 1.68 | 4.3 | 11.7 | -18.4
16 | CCCNCc1cn(C)nc1-c1cccnc1 | -2.45 | -2.7 | 1.1 | -2.38 | -6.55 | 1.74 | 11.8 | -8 | 0 | 1.24 | 1.57
17 | CC(C)c1ccc(C(O)Cn2c(=O)c(C#N)cn(C3CC3)c2=O)cc1 (stereo not given) | -0.117 | -2.63 | 7.18 | 0.134 | -6.39 | 4.21 | 0.334 | 1.74 | -1.47 | -2.44 | -2.6
18 | COc1ccc(C)cc1CN(C)Cc1nc2c(cnn2C)c(=O)[nH]1 | -1.35 | 18.4 | 1.85 | 2.21 | 2.52 | -4.32 | 7.02 | 7.09 | 9.36 | 23.5 | -5.71
19 | COCCc1noc(CN(C)C(=O)c2cccc(N3CCCC3=O)c2)n1 | -2.59 | -2.53 | 0.707 | 3.91 | -1.23 | -0.38 | -0.246 | -3.22 | -0.493 | -3.8 | -1.74
20 | N#Cc1c(F)cccc1N1CCN(S(=O)(=O)c2cccs2)CC1 | -2.74 | -8.22 | 3.3 | 3.95 | 3.33 | 13.2 | 8.16 | 55.5 | -38.7 | -52.5 | 48.5

— ChEMBL document CHEMBL3988442, “University of Dundee, Small-Polar-MMV Screening Library” (2021)
